Measured values as given in PubChem BioAssay (EPA / NIEHS).
Some compounds were tested as several samples or in several runs, with calls that do not always agree. Activity calls are given as the source filed them. Rule for the calls: active = hit-call score of the fitted dose curve at least 0.9, where 1 is the maximum; inactive = score below 0.9.

What was measured:
Conditions in all cases: mRNA level, 48 h; actives raise or lower the signal
[1] = read-out: Alkaline Phosphatase, Placental (ALPP) gene, ALPP (gene 250); assay: LTEA_HepaRG_ALPP: Life Technologies and Expression Analysis (LTEA) Assay for Alkaline Phosphatase, Placental (ALPP) gene using HepaRG (AID 2283468)
How it was run: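 HepaRG cells plated 48 h, then exposed in duplicate for 48 h in serum-free induction medium to 8-point half-log series from 100 uM in 0.5% DMSO. ALPP mRNA by TaqMan qRT-PCR, normalized to ACTB/GAPDH/POLR2A; bidirectional fit versus DMSO.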

[2] = read-out: Bcl-2 (BAD) gene, BAD (gene 572); assay: LTEA_HepaRG_BAD: Life Technologies and Expression Analysis (LTEA) Assay for Bcl-2 (BAD) gene using HepaRG (AID 2283469)
How it was run: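 Read-out: qRT-PCR of BAD mRNA, normalized to three housekeeping genes. Human HepaRG cultures got 48 h chemical exposure in 0.5% DMSO, duplicate eight-point half-log series topping at 100 uM. Gain or loss of signal fitted versus DMSO vehicle.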

[3] = read-out: Bcl-2 (BAX) gene, BAX (gene 581); assay: LTEA_HepaRG_BAX: Life Technologies and Expression Analysis (LTEA) Assay for Bcl-2 (BAX) gene using HepaRG (AID 2283470)
How it was run: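 qRT-PCR read-out of BAX mRNA, normalized to three housekeeping genes, after 48 h chemical exposure of human HepaRG cells in serum-free induction medium; eight-point half-log series, top 100 uM, 0.5% DMSO vehicle; bidirectional fit versus DMSO.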

[4] = read-out: adenosine kinase (ADK) gene, ADK (gene 132); assay: LTEA_HepaRG_ADK: Life Technologies and Expression Analysis (LTEA) Assay for adenosine kinase (ADK) gene using HepaRG (AID 2283471)
How it was run: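 Read-out is ADK transcript level measured by qRT-PCR and normalised to three housekeeping genes. Cells are human HepaRG, dosed for 48 h at up to 100 uM in 0.5% DMSO. Gain or loss of signal is fitted against DMSO controls.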

[5] = read-out: Alpha-fetoprotein (AFP) gene, AFP (gene 174); assay: LTEA_HepaRG_AFP: Life Technologies and Expression Analysis (LTEA) Assay for Alpha-fetoprotein (AFP) gene using HepaRG (AID 2283472)
How it was run: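 qRT-PCR (Fluidigm TaqMan) readout of AFP transcript, normalized to three housekeeping genes, fitted bidirectionally against 0.5% DMSO baseline. HepaRG cells received chemicals for 48 h in serum-free induction medium, top concentration 100 uM, half-log steps.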

BCL2L11 (gene 10018) = assay: LTEA_HepaRG_BCL2L11: Life Technologies and Expression Analysis (LTEA) Assay for Bcl-2 (BCL2L11) gene using HepaRG (AID 2283473)
How it was run: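 Differentiated human HepaRG cells were exposed 48 h in serum-free induction medium to eight half-log concentrations up to 100 uM in 0.5% DMSO, in duplicate. BCL2L11 mRNA was quantified by TaqMan qRT-PCR, normalized to ACTB, GAPDH and POLR2A; induction or repression fitted versus DMSO.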

[6] = read-out: Apolipoprotein A-V (APOA5) gene, APOA5 (gene 116519); assay: LTEA_HepaRG_APOA5: Life Technologies and Expression Analysis (LTEA) Assay for Apolipoprotein A-V (APOA5) gene using HepaRG (AID 2283474)
How it was run: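 Differentiated HepaRG cells in serum-free induction medium, exposed 48 h in duplicate to eight half-log concentrations topping at 100 uM (0.5% DMSO). APOA5 mRNA by Fluidigm TaqMan qRT-PCR, normalized to ACTB, GAPDH and POLR2A; bidirectional fit versus DMSO.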

[7] = read-out: Apoptosis regulator Bcl-2 (Homo sapiens) (UniProt P10415); assay: LTEA_HepaRG_BCL2: Life Technologies and Expression Analysis (LTEA) Assay for Bcl-2 gene using HepaRG (AID 2283475)
How it was run: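 qRT-PCR read-out (Fluidigm TaqMan) of BCL2 transcript, normalised to three housekeeping genes, after 48 h chemical exposure of HepaRG cells; 8-point half-log series, top 100 uM, 0.5% DMSO vehicle. Gain or loss of signal fitted relative to DMSO baseline.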

[8] = read-out: Bcl-2 (BID) gene, BID (gene 637); assay: LTEA_HepaRG_BID: Life Technologies and Expression Analysis (LTEA) Assay for Bcl-2 (BID) gene using HepaRG (AID 2283476)
How it was run: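 HepaRG, 48 h exposure, 8-pt half-log series, top 100 uM, 0.5% DMSO vehicle, duplicates. Readout: BID mRNA by TaqMan qRT-PCR; housekeeping-normalized; bidirectional curve fit vs DMSO baseline.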

Caspase-3 (Homo sapiens) = Caspase-3 (Homo sapiens) (UniProt P42574); assay: LTEA_HepaRG_CASP3: Life Technologies and Expression Analysis (LTEA) Assay for cysteine-aspartic acid protease (CASP3) using HepaRG (AID 2283477)
Chain of Caspase-3 (Homo sapiens) (P42574 whole entry, looked up): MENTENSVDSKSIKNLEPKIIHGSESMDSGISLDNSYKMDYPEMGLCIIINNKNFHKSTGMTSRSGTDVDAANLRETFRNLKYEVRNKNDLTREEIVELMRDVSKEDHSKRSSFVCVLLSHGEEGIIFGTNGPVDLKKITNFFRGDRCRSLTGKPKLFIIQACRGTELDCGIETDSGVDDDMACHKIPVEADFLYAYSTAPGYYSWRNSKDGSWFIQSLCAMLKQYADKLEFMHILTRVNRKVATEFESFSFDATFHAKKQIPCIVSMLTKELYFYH
How it was run: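 Differentiated HepaRG cells, plated 48 h, were treated in duplicate in serum-free induction medium for 48 h with eight half-log concentrations up to 100 uM in 0.5% DMSO. CASP3 mRNA measured by qRT-PCR, normalized to ACTB, GAPDH, POLR2A.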

[9] = read-out: Cytochrome P450 (CYP24A1), CYP24A1 (gene 1591); assay: LTEA_HepaRG_CYP24A1: Life Technologies and Expression Analysis (LTEA) Assay for Cytochrome P450 (CYP24A1) using HepaRG (AID 2283478)
How it was run: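 HepaRG cells plated 48 h, then exposed in duplicate in serum-free induction medium for 48 h to 8-point half-log series from 100 uM in 0.5% DMSO. CYP24A1 mRNA by Fluidigm qRT-PCR, normalized to ACTB, GAPDH, POLR2A; bidirectional fit versus DMSO.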

[10] = read-out: Cytochrome P450 (CYP1A2), CYP1A2 (gene 1544); assay: LTEA_HepaRG_CYP1A2: Life Technologies and Expression Analysis (LTEA) Assay for Cytochrome P450 (CYP1A2) using HepaRG (AID 2283479)
How it was run: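 Differentiated human HepaRG cells in serum-free induction medium exposed 48 hours in duplicate to 8 half-log concentrations from 100 uM, 0.5% DMSO. CYP1A2 mRNA quantified by qRT-PCR, normalized to ACTB, GAPDH and POLR2A; bidirectional fitting versus DMSO.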

[11] = read-out: cysteine-aspartic acid protease (CASP8), CASP8 (gene 841); assay: LTEA_HepaRG_CASP8: Life Technologies and Expression Analysis (LTEA) Assay for cysteine-aspartic acid protease (CASP8) using HepaRG (AID 2283480)
How it was run: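 CASP8 transcript measured by TaqMan qRT-PCR with ACTB/GAPDH/POLR2A normalization, after 48 h chemical exposure of HepaRG cells in serum-free induction medium. Eight concentrations, top 100 uM, half-log steps, 0.5% DMSO vehicle; fits in both directions versus DMSO.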

[12] = read-out: Cytochrome P450 (CYP2B6), CYP2B6 (gene 1555); assay: LTEA_HepaRG_CYP2B6: Life Technologies and Expression Analysis (LTEA) Assay for Cytochrome P450 (CYP2B6) using HepaRG (AID 2283481)
How it was run: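 Differentiated human HepaRG cells in serum-free induction medium, dosed in duplicate for 48 h over 8 half-log concentrations topping at 100 uM (0.5% DMSO). CYP2B6 mRNA measured by TaqMan qRT-PCR, normalized to ACTB, GAPDH, POLR2A; bidirectional fit versus DMSO.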

[13] = read-out: Cytochrome P450 2C19 (Homo sapiens) (UniProt P33261); assay: LTEA_HepaRG_CYP2C19: Life Technologies and Expression Analysis (LTEA) Assay for CYP2C19 using HepaRG (AID 2283482)
How it was run: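 Differentiated HepaRG cells in serum-free induction medium exposed 48 h in duplicate, 8 concentrations from 100 uM by half-log steps in 0.5% DMSO. CYP2C19 mRNA measured by TaqMan qRT-PCR, normalized to ACTB, GAPDH, POLR2A. Bidirectional fit versus DMSO.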

CYP2C8 (gene 1558) = assay: LTEA_HepaRG_CYP2C8: Life Technologies and Expression Analysis (LTEA) Assay for CYP2C8 using HepaRG (AID 2283483)
How it was run: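 CYP2C8 expression measured by TaqMan qRT-PCR and normalized to three housekeeping genes. HepaRG cultures were treated for 48 h with an eight-point half-log series topping at 100 uM, vehicle 0.5% DMSO, duplicates; fitted both directions against DMSO.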

CYP2C9 (gene 1559) = assay: LTEA_HepaRG_CYP2C9: Life Technologies and Expression Analysis (LTEA) Assay for CYP2C9 using HepaRG (AID 2283484)
How it was run: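 CYP2C9 transcript level, quantified by TaqMan qRT-PCR against three housekeeping genes, was fitted bidirectionally relative to 0.5% DMSO. HepaRG cultures were treated 48 h, in duplicate, at eight half-log concentrations topping at 100 uM.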

CYP2E1 (gene 1571) = assay: LTEA_HepaRG_CYP2E1: Life Technologies and Expression Analysis (LTEA) Assay for CYP2E1 using HepaRG (AID 2283485)
How it was run: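 CYP2E1 transcript was measured by TaqMan qRT-PCR in human HepaRG cultures after 48 h chemical exposure (top 100 uM, half-log steps, 0.5% DMSO vehicle). Housekeeping-gene normalization; gain or loss fitted relative to DMSO baseline.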

CYP4A11 (gene 1579) = assay: LTEA_HepaRG_CYP4A11: Life Technologies and Expression Analysis (LTEA) Assay for CYP4A11 using HepaRG (AID 2283486)
How it was run: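 Differentiated HepaRG cells, 48 h after plating, exposed in duplicate for 48 h to 8 half-log concentrations up to 100 uM in 0.5% DMSO in serum-free induction medium. CYP4A11 mRNA measured by TaqMan qRT-PCR, normalized to ACTB, GAPDH and POLR2A.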

[14] = read-out: Peroxisomal acyl-coenzyme A oxidase 1 (ACOX1) gene, ACOX1 (gene 51); assay: LTEA_HepaRG_ACOX1: Life Technologies and Expression Analysis (LTEA) Assay for Peroxisomal acyl-coenzyme A oxidase 1 (ACOX1) gene using HepaRG (AID 2283467)
How it was run: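 ACOX1 transcript levels were quantified by TaqMan qRT-PCR against three housekeeping genes after 48 h chemical exposure of differentiated human HepaRG cells. Exposure used eight half-log steps topping at 100 uM, 0.5% DMSO vehicle, in duplicate. Bidirectional curve fits were made relative to DMSO.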

Measured: AC50

Chain of Cytochrome P450 2C19 (Homo sapiens) (P33261 whole entry, looked up): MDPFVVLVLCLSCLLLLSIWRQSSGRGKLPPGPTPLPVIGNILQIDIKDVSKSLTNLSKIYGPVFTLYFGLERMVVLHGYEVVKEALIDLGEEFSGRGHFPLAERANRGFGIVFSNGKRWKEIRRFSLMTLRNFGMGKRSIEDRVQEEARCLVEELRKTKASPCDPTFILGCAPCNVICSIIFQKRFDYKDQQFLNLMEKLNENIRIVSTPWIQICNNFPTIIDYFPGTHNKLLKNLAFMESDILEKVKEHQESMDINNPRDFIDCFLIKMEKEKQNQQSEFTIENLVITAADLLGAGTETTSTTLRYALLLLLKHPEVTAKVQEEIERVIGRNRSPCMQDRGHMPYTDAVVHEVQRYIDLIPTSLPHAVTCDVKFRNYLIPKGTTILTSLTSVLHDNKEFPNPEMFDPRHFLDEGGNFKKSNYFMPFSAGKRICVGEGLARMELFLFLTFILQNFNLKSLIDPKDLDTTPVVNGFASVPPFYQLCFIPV
Chain of Apoptosis regulator Bcl-2 (Homo sapiens) (P10415 whole entry, looked up): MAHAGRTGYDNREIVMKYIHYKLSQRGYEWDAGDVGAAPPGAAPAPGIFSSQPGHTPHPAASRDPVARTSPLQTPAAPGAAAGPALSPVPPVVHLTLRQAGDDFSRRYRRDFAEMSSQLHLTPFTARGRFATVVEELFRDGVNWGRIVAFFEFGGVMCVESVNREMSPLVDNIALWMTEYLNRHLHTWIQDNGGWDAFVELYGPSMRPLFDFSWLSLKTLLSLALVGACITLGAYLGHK

CC[C@H](c1ccc(O)cc1)[C@@H](CC)c1ccc(O)cc1
active: [1] 83.6 µM | [4] 77.1 µM | BCL2L11 (gene 10018) 77.7 µM | Caspase-3 (Homo sapiens) 78.4 µM | [9] 83.4 µM | [12] 79.4 µM | [13] 80.3 µM | CYP2E1 (gene 1571) 87.9 µM | CYP4A11 (gene 1579) 76.7 µM
not listed: [14]
inactive: all other assays above

CC(C)(C)c1ccc(O)c(C(C)(C)C)c1
active: [7] 0.123 µM | [9] 0.01 µM | [10] 0.104 µM
not listed: [14]
inactive: all other assays above

CC(C)(C)CC(C)(C)c1ccc(O)c(-n2nc3ccccc3n2)c1
active: [10] 31.3 µM | [12] 13.1 µM | [13] 12.7 µM | CYP2E1 (gene 1571) 58.2 µM | CYP4A11 (gene 1579) 50 µM
not listed: [14]
inactive: all other assays above

CCCCC(CC)COC(=O)CCCCC(=O)OCc1ccccc1 (configuration not stated)
not listed: [2]
inactive: all other assays above

O=C(OCCOCCOC(=O)c1ccccc1)c1ccccc1
active: [10] 68.9 µM
inactive: all other assays above

O=[N+]([O-])c1ccc(O)cc1
inactive: [14] | [1] | [2] | [3] | [4] | [5] | BCL2L11 (gene 10018) | [6] | [7] | [8] | Caspase-3 (Homo sapiens) | [9] | [10] | [11] | [12] | [13] | CYP2C8 (gene 1558) | CYP2C9 (gene 1559) | CYP2E1 (gene 1571) | CYP4A11 (gene 1579)
active: [12] 19.9 µM
